Test results: publication PMC11006913
Numbering of substitutions follows the chain as printed.

Experiments:
Test in all cases: PBM; 200 nM protein, PBS
Conditions in all cases: dsDNA, one strand shown
HOXB4 [1] = target: HOXB4 (Homo sapiens, UniProt P17483 148-234)
VENTX [2] = target: T1, VENTX (Homo sapiens, UniProt O95231 78-163, R121Q)
T1 sequence: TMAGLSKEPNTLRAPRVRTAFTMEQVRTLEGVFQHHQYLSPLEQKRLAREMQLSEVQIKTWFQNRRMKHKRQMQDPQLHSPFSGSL

HOXA4 [3] = target: HOXA4 (Homo sapiens, UniProt Q00056 201-287, W262R)
PRRX1 [4] = target: PRRX1 (Homo sapiens, UniProt P54821 80-166, F113S)
HOXB6 = HOXB6 (Homo sapiens, UniProt P17509 132-218, K202E)
HOXA2 = HOXA2 (Homo sapiens, UniProt O43364 129-215, R185T)
HOXA4 [5] = target: HOXA4 (Homo sapiens, UniProt Q00056 201-287, R217L)
HOXB4 [6] = target: HOXB4 (Homo sapiens, UniProt P17483 148-234, V174I)
MSX2 [7] = target: MSX2 (Homo sapiens, UniProt P35548 130-214, R199I)
PAX4 [8] = target: T2, PAX4 (Homo sapiens, UniProt O43316 9-242, R200Q)
T2 sequence: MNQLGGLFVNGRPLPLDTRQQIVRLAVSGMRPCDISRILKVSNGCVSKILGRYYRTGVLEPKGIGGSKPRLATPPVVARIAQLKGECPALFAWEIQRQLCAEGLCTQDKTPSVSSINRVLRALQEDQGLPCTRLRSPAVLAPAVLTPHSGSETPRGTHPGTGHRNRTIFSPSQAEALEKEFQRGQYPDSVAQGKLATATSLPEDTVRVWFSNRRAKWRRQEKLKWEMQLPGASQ

HOXA4 [9] = target: HOXA4 (Homo sapiens, UniProt Q00056 201-287)
MSX2 [10] = target: MSX2 (Homo sapiens, UniProt P35548 130-214)
MSX2 [11] = target: MSX2 (Homo sapiens, UniProt P35548 130-214, F161Y)
HOXA4 [12] = target: HOXA4 (Homo sapiens, UniProt Q00056 201-287, W262F)
PRRX1 [13] = target: PRRX1 (Homo sapiens, UniProt P54821 80-166)
VENTX [14] = target: T3, VENTX (Homo sapiens, UniProt O95231 78-163, Y115F)
T3 sequence: T1 sequence with Y38F, Q44R

PAX4 [15] = target: T4, PAX4 (Homo sapiens, UniProt O43316 9-242, F177V)
T4 sequence: T2 sequence with F169V, Q192R

PAX4 [16] = target: T5, PAX4 (Homo sapiens, UniProt O43316 9-242, F177Y)
T5 sequence: T2 sequence with F169Y, Q192R

VAX1 [17] = target: VAX1 (Homo sapiens, UniProt Q5SQQ9 86-172, T142I)
VAX1 [18] = target: VAX1 (Homo sapiens, UniProt Q5SQQ9 86-172, K157R)
Sequence of VAX1 (Homo sapiens, UniProt Q5SQQ9 86-172, K157R) (Q5SQQ9 86-172 K157R): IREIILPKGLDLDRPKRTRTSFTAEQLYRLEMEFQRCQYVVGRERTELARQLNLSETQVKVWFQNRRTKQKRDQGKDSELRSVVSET

Sequence of MSX2 (Homo sapiens, UniProt P35548 130-214, R199I) (P35548 130-214 R199I): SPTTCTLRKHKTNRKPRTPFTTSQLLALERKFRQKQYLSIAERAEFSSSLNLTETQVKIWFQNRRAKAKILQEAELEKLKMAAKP
Sequence of HOXA4 (Homo sapiens, UniProt Q00056 201-287, W262R) (Q00056 201-287 W262R): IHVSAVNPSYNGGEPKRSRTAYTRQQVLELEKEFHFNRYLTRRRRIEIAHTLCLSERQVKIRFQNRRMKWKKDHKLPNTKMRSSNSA
Sequence of HOXA2 (O43364 129-215 R185T): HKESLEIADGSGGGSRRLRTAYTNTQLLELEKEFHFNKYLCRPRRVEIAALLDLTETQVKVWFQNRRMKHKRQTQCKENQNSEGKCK
Sequence of HOXA4 (Homo sapiens, UniProt Q00056 201-287) (Q00056 201-287): as the sequence (Q00056 201-287 W262R) above, with R62W counted along it
Sequence of HOXB6 (P17509 132-218 K202E): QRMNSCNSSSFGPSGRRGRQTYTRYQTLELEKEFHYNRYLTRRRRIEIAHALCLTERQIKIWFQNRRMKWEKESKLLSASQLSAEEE
Sequence of PRRX1 (Homo sapiens, UniProt P54821 80-166) (P54821 80-166): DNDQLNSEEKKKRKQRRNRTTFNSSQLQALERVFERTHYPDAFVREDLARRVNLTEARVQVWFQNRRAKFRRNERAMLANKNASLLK
Sequence of MSX2 (Homo sapiens, UniProt P35548 130-214) (P35548 130-214): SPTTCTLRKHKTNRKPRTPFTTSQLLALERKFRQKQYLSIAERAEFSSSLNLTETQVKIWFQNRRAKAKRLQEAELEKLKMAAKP
Sequence of PRRX1 (Homo sapiens, UniProt P54821 80-166, F113S) (P54821 80-166 F113S): as the sequence (P54821 80-166) above, with F34S counted along it
Sequence of HOXB4 (Homo sapiens, UniProt P17483 148-234) (P17483 148-234): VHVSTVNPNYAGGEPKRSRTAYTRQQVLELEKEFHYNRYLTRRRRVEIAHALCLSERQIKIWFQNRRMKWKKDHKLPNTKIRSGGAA
Sequence of HOXB4 (Homo sapiens, UniProt P17483 148-234, V174I) (P17483 148-234 V174I): as the sequence (P17483 148-234) above, with V27I counted along it
Sequence of MSX2 (Homo sapiens, UniProt P35548 130-214, F161Y) (P35548 130-214 F161Y): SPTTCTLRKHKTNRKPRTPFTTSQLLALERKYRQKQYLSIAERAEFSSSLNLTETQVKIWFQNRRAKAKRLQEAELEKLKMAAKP
Sequence of HOXA4 (Homo sapiens, UniProt Q00056 201-287, W262F) (Q00056 201-287 W262F): as the sequence (Q00056 201-287 W262R) above, with R62F counted along it
Sequence of HOXA4 (Homo sapiens, UniProt Q00056 201-287, R217L) (Q00056 201-287 R217L): as the sequence (Q00056 201-287 W262R) above, with R17L, R62W counted along it
Sequence of VAX1 (Homo sapiens, UniProt Q5SQQ9 86-172, T142I) (Q5SQQ9 86-172 T142I): as the sequence (Q5SQQ9 86-172 K157R) above, with T57I, R72K counted along it

Row | Sequence | binding signal (HOXB4 [1]) | binding signal (VENTX [2]) | binding signal (HOXA4 [3]) | binding signal (PRRX1 [4]) | binding signal (HOXB6) | binding signal (HOXA2) | binding signal (HOXA4 [5]) | binding signal (HOXB4 [6]) | binding signal (MSX2 [7]) | binding signal (PAX4 [8]) | binding signal (HOXA4 [9]) | binding signal (MSX2 [10]) | binding signal (MSX2 [11]) | binding signal (HOXA4 [12]) | binding signal (PRRX1 [13]) | binding signal (VENTX [14]) | binding signal (PAX4 [15]) | binding signal (PAX4 [16]) | binding signal (VAX1 [17]) | binding signal (VAX1 [18])
1 | CAATTATC | 13 upbm affinity estimate (log intensity, higher = more binding, comparable within an allelic series) | 11.7 upbm affinity estimate (log intensity, higher = more binding, comparable within an allelic series) | 10.5 upbm affinity estimate (log intensity, higher = more binding, comparable within an allelic series) | 11.3 upbm affinity estimate (log intensity, higher = more binding, comparable within an allelic series) | 9.98 upbm affinity estimate (log intensity, higher = more binding, comparable within an allelic series) | 12.4 upbm affinity estimate (log intensity, higher = more binding, comparable within an allelic series) | 11.9 upbm affinity estimate (log intensity, higher = more binding, comparable within an allelic series) | 13.6 upbm affinity estimate (log intensity, higher = more binding, comparable within an allelic series) | 13 upbm affinity estimate (log intensity, higher = more binding, comparable within an allelic series) | 11.8 upbm affinity estimate (log intensity, higher = more binding, comparable within an allelic series) | 13.6 upbm affinity estimate (log intensity, higher = more binding, comparable within an allelic series) | 13.9 upbm affinity estimate (log intensity, higher = more binding, comparable within an allelic series) | 13.7 upbm affinity estimate (log intensity, higher = more binding, comparable within an allelic series) | 11.2 upbm affinity estimate (log intensity, higher = more binding, comparable within an allelic series) | 13.4 upbm affinity estimate (log intensity, higher = more binding, comparable within an allelic series) | – | – | – | – | –
2 | CCAATTAA | 13 upbm affinity estimate (log intensity, higher = more binding, comparable within an allelic series) | 12.2 upbm affinity estimate (log intensity, higher = more binding, comparable within an allelic series) | 10.6 upbm affinity estimate (log intensity, higher = more binding, comparable within an allelic series) | 11.6 upbm affinity estimate (log intensity, higher = more binding, comparable within an allelic series) | 10 upbm affinity estimate (log intensity, higher = more binding, comparable within an allelic series) | 12.9 upbm affinity estimate (log intensity, higher = more binding, comparable within an allelic series) | 12 upbm affinity estimate (log intensity, higher = more binding, comparable within an allelic series) | 13.7 upbm affinity estimate (log intensity, higher = more binding, comparable within an allelic series) | 13.3 upbm affinity estimate (log intensity, higher = more binding, comparable within an allelic series) | 12.4 upbm affinity estimate (log intensity, higher = more binding, comparable within an allelic series) | 13.6 upbm affinity estimate (log intensity, higher = more binding, comparable within an allelic series) | 14.2 upbm affinity estimate (log intensity, higher = more binding, comparable within an allelic series) | 13.8 upbm affinity estimate (log intensity, higher = more binding, comparable within an allelic series) | 11.3 upbm affinity estimate (log intensity, higher = more binding, comparable within an allelic series) | 13.6 upbm affinity estimate (log intensity, higher = more binding, comparable within an allelic series) | 11.8 upbm affinity estimate (log intensity, higher = more binding, comparable within an allelic series) | 10.6 upbm affinity estimate (log intensity, higher = more binding, comparable within an allelic series) | 11.1 upbm affinity estimate (log intensity, higher = more binding, comparable within an allelic series) | 12.7 upbm affinity estimate (log intensity, higher = more binding, comparable within an allelic series) | 13 upbm affinity estimate (log intensity, higher = more binding, comparable within an allelic series)
3 | TCAATTAA | 13.3 upbm affinity estimate (log intensity, higher = more binding, comparable within an allelic series) | 12 upbm affinity estimate (log intensity, higher = more binding, comparable within an allelic series) | 10.7 upbm affinity estimate (log intensity, higher = more binding, comparable within an allelic series) | 11.3 upbm affinity estimate (log intensity, higher = more binding, comparable within an allelic series) | 9.94 upbm affinity estimate (log intensity, higher = more binding, comparable within an allelic series) | 13.1 upbm affinity estimate (log intensity, higher = more binding, comparable within an allelic series) | 12.4 upbm affinity estimate (log intensity, higher = more binding, comparable within an allelic series) | 14 upbm affinity estimate (log intensity, higher = more binding, comparable within an allelic series) | 12.8 upbm affinity estimate (log intensity, higher = more binding, comparable within an allelic series) | 11.8 upbm affinity estimate (log intensity, higher = more binding, comparable within an allelic series) | 13.9 upbm affinity estimate (log intensity, higher = more binding, comparable within an allelic series) | 13.9 upbm affinity estimate (log intensity, higher = more binding, comparable within an allelic series) | 13.5 upbm affinity estimate (log intensity, higher = more binding, comparable within an allelic series) | 11.8 upbm affinity estimate (log intensity, higher = more binding, comparable within an allelic series) | 13.5 upbm affinity estimate (log intensity, higher = more binding, comparable within an allelic series) | 11.6 upbm affinity estimate (log intensity, higher = more binding, comparable within an allelic series) | – | – | 13.1 upbm affinity estimate (log intensity, higher = more binding, comparable within an allelic series) | 13 upbm affinity estimate (log intensity, higher = more binding, comparable within an allelic series)
4 | GGCAGGCC | 7.41 upbm affinity estimate (log intensity, higher = more binding, comparable within an allelic series) | – | – | – | – | – | – | 7.33 upbm affinity estimate (log intensity, higher = more binding, comparable within an allelic series) | – | 9.21 upbm affinity estimate (log intensity, higher = more binding, comparable within an allelic series) | – | – | – | – | – | – | 9.13 upbm affinity estimate (log intensity, higher = more binding, comparable within an allelic series) | 9.09 upbm affinity estimate (log intensity, higher = more binding, comparable within an allelic series) | – | –
5 | TATTAGAA | 10.9 upbm affinity estimate (log intensity, higher = more binding, comparable within an allelic series) | – | – | – | – | – | – | 11 upbm affinity estimate (log intensity, higher = more binding, comparable within an allelic series) | – | 11 upbm affinity estimate (log intensity, higher = more binding, comparable within an allelic series) | – | – | – | – | – | – | 10.3 upbm affinity estimate (log intensity, higher = more binding, comparable within an allelic series) | – | – | –
6 | AATTAATC | 13.2 upbm affinity estimate (log intensity, higher = more binding, comparable within an allelic series) | 11.8 upbm affinity estimate (log intensity, higher = more binding, comparable within an allelic series) | 10.6 upbm affinity estimate (log intensity, higher = more binding, comparable within an allelic series) | 11.3 upbm affinity estimate (log intensity, higher = more binding, comparable within an allelic series) | 10 upbm affinity estimate (log intensity, higher = more binding, comparable within an allelic series) | 12.6 upbm affinity estimate (log intensity, higher = more binding, comparable within an allelic series) | 12.3 upbm affinity estimate (log intensity, higher = more binding, comparable within an allelic series) | 13.9 upbm affinity estimate (log intensity, higher = more binding, comparable within an allelic series) | 12.3 upbm affinity estimate (log intensity, higher = more binding, comparable within an allelic series) | 12.2 upbm affinity estimate (log intensity, higher = more binding, comparable within an allelic series) | 13.9 upbm affinity estimate (log intensity, higher = more binding, comparable within an allelic series) | 13.3 upbm affinity estimate (log intensity, higher = more binding, comparable within an allelic series) | 13 upbm affinity estimate (log intensity, higher = more binding, comparable within an allelic series) | 11.3 upbm affinity estimate (log intensity, higher = more binding, comparable within an allelic series) | 13.3 upbm affinity estimate (log intensity, higher = more binding, comparable within an allelic series) | 11.5 upbm affinity estimate (log intensity, higher = more binding, comparable within an allelic series) | 10.7 upbm affinity estimate (log intensity, higher = more binding, comparable within an allelic series) | 11.2 upbm affinity estimate (log intensity, higher = more binding, comparable within an allelic series) | – | –
